Measured values published in the supplement of paper PMC13380429.

Columns and labels:
[1] = tested on: Vero E6 infected with SARS-CoV-2; assay: morphology score (similarity to uninfected cells); higher = more like uninfected cells; conditions: 24 h
[2] = tested on: Vero E6 infected with SARS-CoV-2; assay: SARS-CoV-2 infection rate relative to infected DMSO; higher = more infection, active = 60 or less; conditions: 24 h

Cc1ccc(NC(=O)c2ccc(CN3CCN(C)CC3)cc2)cc1Nc1nccc(-c2cccnc2)n1 [imatinib] (10 µM)
morphology score [1]: 0.738
SARS-CoV-2 infection rate [2]: 37% (active)

CNc1ccc([N+](=O)[O-])cc1-n1cnc(-c2ccc(C(F)(F)F)cc2)c1 (10 µM)
morphology score [1]: 0.117
SARS-CoV-2 infection rate [2]: 97% (inactive)

CCn1c2ccccc2c2cc(Nc3ccnc(NCCCN4CCOCC4)n3)ccc21 (0.833333 µM)
morphology score [1]: 0.235
SARS-CoV-2 infection rate [2]: 93% (inactive)

CCCCC[C@H](O)/C=C/[C@H]1[C@H](O)CC(=O)[C@@H]1C/C=C\CCCC(=O)O [dinoprostone] (10 µM)
morphology score [1]: 0.144
SARS-CoV-2 infection rate [2]: 95.5% (inactive)

CC(=O)NCCC(=O)N[C@@H](Cc1c[nH]cn1)C(=O)O [N-acetylcarnosine] (10 µM)
morphology score [1]: -0.122
SARS-CoV-2 infection rate [2]: 116% (inactive)

CC(C)C[C@H](NC(=O)CNC(=O)c1cc(Cl)ccc1Cl)B1OC(=O)C(CC(=O)O)(CC(=O)O)O1 [ixazomib-citrate] (0.833333 µM)
morphology score [1]: 0.101
SARS-CoV-2 infection rate [2]: 106% (inactive)

O=C(c1ccccc1)C(O)c1ccccc1 (stereo unspecified) [benzoin] (10 µM)
morphology score [1]: -0.114
SARS-CoV-2 infection rate [2]: 101% (inactive)

CCN(C(=O)c1c(O)c2c(Cl)cccc2n(C)c1=O)c1ccccc1 [laquinimod] (10 µM)
morphology score [1]: 0.168
SARS-CoV-2 infection rate [2]: 99% (inactive)

CC(=O)/N=c1/[nH]c(C)c(-c2ccc(Cl)c(S(=O)(=O)NCCO)c2)s1 (0.833333 µM)
morphology score [1]: 0.335
SARS-CoV-2 infection rate [2]: 104% (inactive)

N#Cc1cnc2cnc(NCc3cccnc3)cc2c1Nc1ccc(F)c(Cl)c1 (10 µM)
morphology score [1]: 0.0314
SARS-CoV-2 infection rate [2]: 102% (inactive)

C[N+](C)(C)CCCCCC[N+](C)(C)C [hexamethonium] (10 µM)
morphology score [1]: -0.257
SARS-CoV-2 infection rate [2]: 114% (inactive)

CC1(C)OC(=O)C(OCC2CC2)=C1c1ccc(S(C)(=O)=O)cc1 [firocoxib] (10 µM)
morphology score [1]: 0.218
SARS-CoV-2 infection rate [2]: 84.5% (inactive)

Nc1nc(N)c2nc(-c3ccccc3)c(N)nc2n1 [triamterene] (0.833333 µM)
morphology score [1]: -0.174
SARS-CoV-2 infection rate [2]: 118% (inactive)

CC(C)(C)c1ccc2cc(C#N)c(C#N)cc2c1 (10 µM)
morphology score [1]: 0.103
SARS-CoV-2 infection rate [2]: 105% (inactive)

CC(C)C[C@@H](N)C(=O)N[C@H]1C(=O)N[C@@H](CC(N)=O)C(=O)N[C@H]2C(=O)N[C@H]3C(=O)N[C@H](C(=O)N[C@H](C(=O)O)c4cc(O)cc(O)c4-c4cc3ccc4O)[C@H](O)c3ccc(c(Cl)c3)Oc3cc2cc(c3O[C@@H]2O[C@H](CO)[C@@H](O)[C@H](O)[C@H]2O[C@H]2C[C@](C)(N)[C@H](O)[C@H](C)O2)Oc2ccc(cc2Cl)[C@H]1O [norvancomycin] (10 µM)
morphology score [1]: 0.00559
SARS-CoV-2 infection rate [2]: 100% (inactive)

O=c1ccc2ccccc2o1 [coumarin] (10 µM)
morphology score [1]: 0.114
SARS-CoV-2 infection rate [2]: 89.5% (inactive)

CCOC(=O)c1ncc2[nH]c3ccc(OCc4ccccc4)cc3c2c1COC (10 µM)
morphology score [1]: -0.0675
SARS-CoV-2 infection rate [2]: 97.5% (inactive)

CCC(=O)O[C@@H]1CC(=O)O[C@H](C)C/C=C/C=C/[C@H](O)[C@H](C)C[C@H](CC=O)[C@H](O[C@@H]2O[C@H](C)[C@@H](O[C@H]3C[C@@](C)(O)[C@@H](OC(=O)CC)[C@H](C)O3)[C@H](N(C)C)[C@H]2O)[C@H]1OC [midecamycin] (10 µM)
morphology score [1]: 0.2
SARS-CoV-2 infection rate [2]: 102% (inactive)

COc1cc(O)c(C(=O)c2ccccc2)cc1S(=O)(=O)O [sulisobenzone] (10 µM)
morphology score [1]: -0.0207
SARS-CoV-2 infection rate [2]: 109% (inactive)

NS(=O)(=O)c1ccc(-n2nc(C(F)(F)F)cc2-c2ccc(Cl)cc2)cc1 (10 µM)
morphology score [1]: 0.0527
SARS-CoV-2 infection rate [2]: 106% (inactive)

COc1ccc2cc1Oc1ccc(cc1)C[C@H]1c3cc(c(OC)cc3CCN1C)Oc1c(OC)c(OC)cc3c1[C@H](C2)N(C)CC3 [tetrandrine] (10 µM)
morphology score [1]: 0.509
SARS-CoV-2 infection rate [2]: 12% (active)

CNC[C@H](O)c1ccc(O)c(O)c1 [epinephrine] (10 µM)
morphology score [1]: 0.0378
SARS-CoV-2 infection rate [2]: 104% (inactive)

C1CCC(/N=C(\NC23CC4CC(CC(C4)C2)C3)N2CCOCC2)CC1 (10 µM)
morphology score [1]: -0.0395
SARS-CoV-2 infection rate [2]: 110% (inactive)

O=C1NCN(c2ccccc2)C12CCN(CCCC(c1ccc(F)cc1)c1ccc(F)cc1)CC2 [fluspirilene] (10 µM)
morphology score [1]: 0.056
SARS-CoV-2 infection rate [2]: 113% (inactive)

CC[C@H](C)[C@@H]([C@@H](CC(=O)N1CCC[C@H]1[C@H](OC)[C@@H](C)C(=O)N[C@@H](Cc1ccccc1)c1nccs1)OC)N(C)C(=O)[C@@H](NC(=O)[C@H](C(C)C)N(C)C)C(C)C [dolastatin-10] (0.833333 µM)
morphology score [1]: 0.0156
SARS-CoV-2 infection rate [2]: 106% (inactive)

O=[N+]([O-])c1ccc2nc(COCc3nc4ccc([N+](=O)[O-])cc4[nH]3)[nH]c2c1 (10 µM)
morphology score [1]: -0.00439
SARS-CoV-2 infection rate [2]: 94.5% (inactive)

C[C@]1(Cn2ccnn2)[C@H](C(=O)O)N2C(=O)C[C@H]2S1(=O)=O [tazobactam] (10 µM)
morphology score [1]: 0.0668
SARS-CoV-2 infection rate [2]: 108% (inactive)

COc1cccc(CCc2ccccc2OCC[C@@H]2C[C@@H](O)CN2C)c1 (10 µM)
morphology score [1]: 0.533
SARS-CoV-2 infection rate [2]: 54.5% (active)

CN1[C@@H]2CC[C@H]1C[C@@H](OC(=O)[C@H](CO)c1ccccc1)C2 [hyoscyamine] (10 µM)
morphology score [1]: 0.139
SARS-CoV-2 infection rate [2]: 90.5% (inactive)

CCN(CC)CCOc1ccc(Nc2ncc3cc(-c4c(Cl)cccc4Cl)c(=O)n(C)c3n2)cc1 (10 µM)
morphology score [1]: -0.126
SARS-CoV-2 infection rate [2]: 123% (inactive)

CNCC(=O)O [sarcosine] (10 µM)
morphology score [1]: 0.0271
SARS-CoV-2 infection rate [2]: 108% (inactive)

O=C(Nc1ccc([N+](=O)[O-])cc1O)Nc1ccccc1Br (0.833333 µM)
morphology score [1]: 0.0726
SARS-CoV-2 infection rate [2]: 103% (inactive)

COc1ccc(NC(=O)c2ccc(-c3ccc(-c4noc(C)n4)cc3C)cc2)cc1N1CCN(C)CC1 (0.833333 µM)
morphology score [1]: 0.0674
SARS-CoV-2 infection rate [2]: 102% (inactive)

CC1=C(/C=C/C(C)=C/C=C/C(C)=C/CO)C(C)(C)CCC1 [retinol] (10 µM)
morphology score [1]: -0.0178
SARS-CoV-2 infection rate [2]: 110% (inactive)

COc1cc(C(=S)N2CCOCC2)cc(OC)c1OC [sulmetozine] (10 µM)
morphology score [1]: 0.0452
SARS-CoV-2 infection rate [2]: 106% (inactive)

CCN1CCC[C@H]1CNC(=O)c1c(O)c(Cl)cc(Cl)c1OC [raclopride] (10 µM)
morphology score [1]: 0.124
SARS-CoV-2 infection rate [2]: 104% (inactive)

NCCCCN(Cc1nc2ccccc2[nH]1)[C@H]1CCCc2cccnc21 (10 µM)
morphology score [1]: 0.0412
SARS-CoV-2 infection rate [2]: 102% (inactive)

N[C@H]1CC[C@H](N[C@@H]2C[C@H]2c2ccccc2)CC1 (10 µM)
morphology score [1]: 0.432
SARS-CoV-2 infection rate [2]: 79.5% (inactive)

COC(=O)C1=C(C)NC(C)=C(C(=O)O[C@H]2CCN(Cc3ccccc3)C2)[C@H]1c1cccc([N+](=O)[O-])c1 [barnidipine] (10 µM)
morphology score [1]: -0.0592
SARS-CoV-2 infection rate [2]: 112% (inactive)

Cc1cc2c(OCC(CNC(C)(C)C)OC(=O)c3ccccc3)cccc2[nH]1 (stereo unspecified) [bopindolol] (10 µM)
morphology score [1]: 0.12
SARS-CoV-2 infection rate [2]: 110% (inactive)

Cc1ccc2c(c1)c1c3n2CCNC3CCC1 (stereo unspecified) [pirlindole] (10 µM)
morphology score [1]: 0.0112
SARS-CoV-2 infection rate [2]: 106% (inactive)

Nc1nc(/C(=C/CC(=O)O)C(=O)N[C@@H]2C(=O)N3C(C(=O)O)=CCS[C@H]23)cs1 [ceftibuten] (10 µM)
morphology score [1]: 0.161
SARS-CoV-2 infection rate [2]: 103% (inactive)

COCCN1CCN(Cc2ccc(-c3n[nH]c4c3C(=O)c3c(NC(=O)NN5CCOCC5)cccc3-4)cc2)CC1 (10 µM)
morphology score [1]: -0.35
SARS-CoV-2 infection rate [2]: 117% (inactive)

NS(=O)(=O)c1cc2c(cc1Cl)NCNS2(=O)=O [hydrochlorothiazide] (10 µM)
morphology score [1]: 0.0281
SARS-CoV-2 infection rate [2]: 110% (inactive)

CC1CCN(CC[C@H]2CCCN2S(=O)(=O)c2cccc(O)c2)CC1 (10 µM)
morphology score [1]: 0.0739
SARS-CoV-2 infection rate [2]: 102% (inactive)

CN(C)c1ccc(/C=C2\CCCN=C2c2cccnc2)cc1 [DMAB-anabaseine] (10 µM)
morphology score [1]: 0.121
SARS-CoV-2 infection rate [2]: 96.5% (inactive)

CN1C(=O)N(c2ccc(C#N)c(C(F)(F)F)c2)C(=O)[C@]1(CO)c1ccccc1 [GLPG0492-R-enantiomer] (10 µM)
morphology score [1]: -0.00354
SARS-CoV-2 infection rate [2]: 104% (inactive)

O=C1c2ccccc2C(=O)C1c1ccccc1 [phenindione] (10 µM)
morphology score [1]: -0.000221
SARS-CoV-2 infection rate [2]: 106% (inactive)

O=C([O-])CN1CCN(CC(=O)[O-])CCN([C@H](CO)[C@H](O)CO)CCN(CC(=O)[O-])CC1.[Gd+3] (racemic) [gadobutrol] (10 µM)
morphology score [1]: -0.0306
SARS-CoV-2 infection rate [2]: 109% (inactive)

COc1cc2nccc(Oc3ccc(NC(=O)NC4CC4)c(Cl)c3)c2cc1C(N)=O [lenvatinib] (10 µM)
morphology score [1]: 0.239
SARS-CoV-2 infection rate [2]: 100% (inactive)

CCCCCCCC/C=C\CCCCCCCC(=O)NCCO [oleoylethanolamide] (10 µM)
morphology score [1]: 0.0636
SARS-CoV-2 infection rate [2]: 102% (inactive)

CC1C=CC=CCCC=CC=CC=CC=CC(OC2OC(C)C(O)C(N)C2O)CC2OC(O)(CC(O)C(O)CCC(O)CC(O)CC(O)CC(=O)OC(C)C(C)C1O)CC(O)C2C(=O)O (stereo unspecified) [nystatin] (10 µM)
morphology score [1]: -0.0648
SARS-CoV-2 infection rate [2]: 116% (inactive)

CN1C(=O)CCS(=O)(=O)C1c1ccc(Cl)cc1 (stereo unspecified) [chlormezanone] (10 µM)
morphology score [1]: -0.0968
SARS-CoV-2 infection rate [2]: 117% (inactive)

Cc1c(-c2ccnn2C)cc(C(=O)NCc2ccc(S(C)(=O)=O)cn2)c(=O)n1-c1cccc(C(F)(F)F)c1 (10 µM)
morphology score [1]: 0.101
SARS-CoV-2 infection rate [2]: 106% (inactive)

CN1C(C(=O)Nc2ccccn2)=C(O)c2ccccc2S1(=O)=O [piroxicam] (10 µM)
morphology score [1]: 0.184
SARS-CoV-2 infection rate [2]: 98.5% (inactive)

CC(C)(C)C1CCc2c(sc(NC(=O)c3ccco3)c2C(=O)O)C1 (stereo unspecified) (0.833333 µM)
morphology score [1]: 0.0992
SARS-CoV-2 infection rate [2]: 106% (inactive)

Cc1cc(-c2ncc(CC(=O)Nc3ccc(-c4cnccn4)cn3)cc2C)ccn1 (10 µM)
morphology score [1]: -0.0828
SARS-CoV-2 infection rate [2]: 111% (inactive)

Brc1c(NC2=NCCN2)ccc2nccnc12 [brimonidine] (10 µM)
morphology score [1]: 0.0346
SARS-CoV-2 infection rate [2]: 106% (inactive)
